Data published in PubChem BioAssay (Tox21).
Inconclusive results are not listed. Where a call stands in place of a potency, no number is given. The source made the active and inactive calls. Calls follow the shape of the dose curve; as a rule, active = well fitted cell-killing curve with a large enough effect in the repeat runs; inconclusive = weak or mixed curves, or effect the other way; inactive = flat fitted curve, though single readings scatter.
Potency is read from the fitted curve at half-maximal effect.

Test: qHTS RealTime-Glo MT Cell Viability Assay in HepG2 cells - 40 hour (AID 1224870); also: nearly all actives have a fitted effect of over 50% in size
Details: RealTime-Glo luminescence; series mostly up to 76.8 µM
Excerpt: National Center for Advancing Translational Sciences [NCATS]
NIH Chemical Genomics Center [NCGC]
U.S. Environmental Protection Agency [EPA]
National Institutes of Environmental Health Sciences [NIEHS]
National Toxicology Program [NTP]
U.S. Food and Drug Administration [FDA]
Measure of cell viability is critical in the cell-base assay. Analysis of cell viability is necessary for the characterization of cell responses to cytotoxic drugs and environmental stress. A RealTime-Glo MT Cell Viability Assay to monitor cell viability in real time of continues cell culture during 40 hours of compound treatment was used to screen Tox21 10K library compounds in HepG2 cells. The RealTime-Glo MT Cell Viability Assay is a nonlytic, homogeneous, bioluminescent method to measure cell viability in real time using a simple, plate-based method. The assay involves adding NanoLuc luciferase and a cell-permeant prosubstrate to cells in culture. Viable cells reduce the proprietary prosubstrate to generate a substrate for NanoLuc luciferase. This substrate diffuses from cells into the surrounding culture medium, where it is rapidly used by the NanoLuc Enzyme to produce a luminescent signal. The signal correlates with the number of viable cells, making the assay well suited for cytotoxicity studies.
Tox21 Assay Protocol Summary:
The mixture of HepG2 cell suspension and reagents were dispensed at 600cells/6 ul/well in 1536-well tissue culture treated black solid bottom plates using a Multidrop dispenser. After the assay plates were incubated at a 37 C/5% CO2 incubator for 5 hours, 23 nL of compounds dissolved in DMSO, positive and negative controls was transferred to the assay plate by a pintool work station. The plates were incubated at 37 C for 40 hours. The luminescence intensity were measured at 0h, 8h, 16h, 24h, 32h and 40h time points using ViewLux plate reader during compound treatment.
In the case of `c1ccoc1`, the Potency is reported as “inactive”.
With `CCOP(=S)(OCC)SCn1nnc2ccccc2c1=O` the Potency was “inactive”.
In the case of `CCOP(=O)(OCC)O/C(=C/Cl)c1ccc(Cl)cc1Cl`, the Potency is reported as “inactive”.
In the case of `CCC(COC(=O)c1cc(OC)c(OC)c(OC)c1)(c1ccccc1)N(C)C` (stereo not given), the Potency is reported as “inactive”.
For `O=S(=O)(O)C(F)(F)C(F)(F)C(F)(F)C(F)(F)F`, the Potency was “inactive”.
With `CCOP(=S)(OCC)SCSCC` the Potency was “inactive”.
In the case of `COC(C)(C)CCC[C@H](C)C/C=C/C(C)=C/C(=O)OC(C)C`, the Potency is reported as “inactive”.
In the case of `C[N+](C)(C)CCCl`, the Potency is reported as “inactive”.
For `COc1cc(Cl)c(OC)cc1Cl`, the Potency was “inactive”.
With `O=C(NC(=O)c1c(F)cccc1F)Nc1cc(Cl)c(Oc2ncc(C(F)(F)F)cc2Cl)c(Cl)c1` the Potency was “inactive”.
For `O=C(O)c1ccccc1C(=O)Nc1cccc2ccccc12`, the Potency was “inactive”.
In the case of `CCCCCCC#N`, the Potency is reported as “inactive”.
With `CCO[C@H]1O[C@@H]2OC3(C)CC[C@H]4[C@H](C)CC[C@@H]([C@H]1C)[C@@]24OO3` the Potency was “inactive”.
In the case of `CC(=O)C(C)(C)C`, the Potency is reported as “inactive”.
In the case of `C#CCOC(C(=O)OCCN(C)C)(c1ccccc1)c1ccccc1`, the Potency is reported as “inactive”.
With `COC(=O)C(C)N(C(=O)Cc1ccccc1)c1c(C)cccc1C` (stereo not given) the Potency was “inactive”.
In the case of `CCCCCCCCOC(=O)c1ccc(C(=O)OCCCCCCCC)c(C(=O)OCCCCCCCC)c1`, the Potency is reported as “inactive”.
With `CC(=O)CCC(C)=O` the Potency was “inactive”.
In the case of `CCCN(CCCl)c1c([N+](=O)[O-])cc(C(F)(F)F)cc1[N+](=O)[O-]`, the Potency is reported as “inactive”.
For `O=C(OC1CCCCC1)c1ccccc1C(=O)OC1CCCCC1`, the Potency was “inactive”.
For `C/C=C/C=O`, the Potency was “inactive”.
With `CCC(Cl)CCl` (stereo not given) the Potency was “inactive”.
With `C=COC(C)=O` the Potency was “inactive”.
With `OC(c1ccc(Cl)cc1)(c1ccc(Cl)cc1)c1cccnc1` the Potency was “inactive”.
With `ClCC(Br)CBr` (stereo not given) the Potency was “inactive”.
In the case of `O=C1C(Cl)C(CCl)CN1c1cccc(C(F)(F)F)c1` (stereo not given), the Potency is reported as “inactive”.
For `Clc1ccc(C2(Cn3cncn3)CC(Br)CO2)c(Cl)c1` (stereo not given), the Potency was “inactive”.
In the case of `[O-][Cl+]O`, the Potency is reported as “inactive”.
For `C/C(=C\c1ccccc1)[N+](=O)[O-]`, the Potency was 21.9 µM (active).
In the case of `CO/N=C(/C(=O)OC)c1ccccc1COc1ccccc1C`, the Potency is reported as “inactive”.
In the case of `Clc1cc(C(Cl)(Cl)Cl)cnc1Cl`, the Potency is reported as “inactive”.
For `CC[C@H]1C[C@H]2[C@@H]3CCC4=CC(=O)CC[C@@H]4[C@H]3CC[C@]2(C)[C@H]1O`, the Potency was “inactive”.
For `O=C(Nc1ccccc1)Nc1ccnc(Cl)c1`, the Potency was “inactive”.
For `OCCCBr`, the Potency was “inactive”.
In the case of `CCOc1nc(F)cc2nc(S(=O)(=O)Nc3c(Cl)cccc3Cl)nn12`, the Potency is reported as “inactive”.
In the case of `CC(C)(Cl)[N+](=O)[O-]`, the Potency is reported as “inactive”.
For `Cc1ccccc1CCl`, the Potency was “inactive”.
With `CC(C)N(CCC(C(N)=O)(c1ccccc1)c1ccccn1)C(C)C` (stereo not given) the Potency was “inactive”.
In the case of `C[C@@H]1CC[C@H]2[C@@H](C)C(=O)O[C@@H]3O[C@@]4(C)CC[C@@H]1[C@]32OO4`, the Potency is reported as “inactive”.
With `CCOc1ccc(C(C)(C)COCc2cccc(Oc3ccccc3)c2)cc1` the Potency was “inactive”.
